This excerpt belongs to a sample that is enriched for hits.
12-LOX inh = inhibitors of human 12S-lipoxygenase ALOX12; P18054; purified 12hLO, xylenol orange hydroperoxide absorbance; Potency, µM (series often up to 108 µM), for inactives: top-dose activity change, negative = inhibition, actives largely listed as inhibitors; hit rate 1.1% among 580,000; AID 1671190; note: % is set by controls: 0 for no effect and ±100 for the full control effect
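Purified human 12hLO (150 nM final) in 25 mM Hepes, 0.01% Triton X-100, pH 7.0 was preincubated 15 min at room temperature with compound. Then 40 uM arachidonic acid was added, 30 min. Hydroperoxide was read by Fe-XO absorbance ratio 573/405 nm.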
VDR inh = inhibitors of human vitamin D receptor. P11473. VDR-SRC2-3 peptide fluorescence polarization, 2 h. Potency, µM, inactives show max response, negative = inhibition, usual class: inhibitors. hit rate 0.93% among 400,000. AID 504847; note: % is set by controls: 0 for no effect and ±100 for the full control effect
Target sequence (P11473 whole entry, looked up): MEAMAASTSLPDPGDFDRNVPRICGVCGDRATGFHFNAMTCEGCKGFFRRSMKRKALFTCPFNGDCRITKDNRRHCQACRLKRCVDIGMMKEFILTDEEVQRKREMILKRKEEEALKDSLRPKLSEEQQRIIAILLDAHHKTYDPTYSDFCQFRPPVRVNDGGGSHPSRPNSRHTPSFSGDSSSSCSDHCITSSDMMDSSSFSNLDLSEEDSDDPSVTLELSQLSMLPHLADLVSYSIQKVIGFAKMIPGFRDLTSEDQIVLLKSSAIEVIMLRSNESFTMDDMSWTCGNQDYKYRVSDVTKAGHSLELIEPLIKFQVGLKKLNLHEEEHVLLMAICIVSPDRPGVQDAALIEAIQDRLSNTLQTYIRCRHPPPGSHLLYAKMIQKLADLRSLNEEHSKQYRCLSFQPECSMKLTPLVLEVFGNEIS
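Reagent solutions, kept cold and dark, are dispensed first; compounds are then pinned in at 23 nl, plates briefly spun, and incubated 2 h at ambient temperature. Inhibition of VDR–SRC2-3 peptide binding is read by fluorescence polarization.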
GRP78 ERSR act = induces the endoplasmic reticulum stress response in human glioma cells; Potency, µM, for inactives: top-dose activation, usual class: activators; hit rate 0.02% among 420,000; U87-MG GRP78 promoter luciferase reporter, 16 h; AID 602332; note: series mostly up to about 76 µM; % of control where 0% means no effect; nearly all actives have a fitted effect of over 35% in size
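Stably transfected U87-MG glioma cells carrying a GRP78-based luciferase sensor; 16 h compound incubation. Luminescence end-point read 10 min after Bright-Glo addition at room temperature.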
Sfp PPTase inh = blocks B. subtilis Sfp PPTase activity. AID 1490. Biochemical Sfp PPTase activity, qHTS. Potency, µM, without a hit: largest response in the series, negative = inhibition, usual class: inhibitors. hit rate 3.5% among 310,000;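 note: the enzyme is Sfp with the accession as filed and its product quenches rhodamine fluorescence; 0% = enzyme reaction without inhibitor and -100% = no enzyme wells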
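Compounds were incubated with enzyme (final 15 nM) for 15 min at room temperature before substrate addition started the reaction. Fluorescence at 525 nm excitation, 598 nm emission was recorded immediately and after 30 minutes.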
G9a inh = G9a (human) methyltransferase inhibition | G9a H3K9 monomethylation, AlphaScreen, 2 h | hit rate 8.8% among 350,000 | AID 504332 | Potency, µM (highest dose often 102 µM), inactives show at the highest dose activity, negative = inhibition, usual class: inhibitors; note: % is set by controls: 0 for no effect and ±100 for the full control effect; nearly all actives have a fitted effect of over 75% in size
Target sequence (Q96KQ7 913-1193 limits assumed): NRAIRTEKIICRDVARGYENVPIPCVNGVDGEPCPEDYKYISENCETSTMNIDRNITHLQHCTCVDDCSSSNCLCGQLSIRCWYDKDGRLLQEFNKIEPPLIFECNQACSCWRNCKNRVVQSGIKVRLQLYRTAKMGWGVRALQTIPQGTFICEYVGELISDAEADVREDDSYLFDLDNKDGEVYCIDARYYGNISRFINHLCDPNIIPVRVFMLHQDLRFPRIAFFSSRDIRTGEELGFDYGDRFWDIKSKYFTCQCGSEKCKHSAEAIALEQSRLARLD
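Using a bead-based AlphaScreen, monomethylated H3K9 product from 2 h room-temperature reactions (G9a 20 nM, peptide 500 nM, SAM 20 uM) was detected with 0.5 ug/mL rabbit anti-H3K9me1 antibody.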
Starred values were filed as active, the others as inactive; ? = inconclusive; . = not tested or not shown; [ ] = dose if it differs, or a comment. Calls come from the whole dose curve; as a rule, active = well fitted curve in the direction sought with a large enough effect; inconclusive = small, poorly fitted or top-dose-only effect, or another doubt; inactive = no such curve, though single readings can be large; an effect the other way counts as inactive or inconclusive. Potency is the fitted concentration of half-maximal effect.

SMILES	12-LOX inh	VDR inh	GRP78 ERSR act	Sfp PPTase inh	G9a inh
Cc1ccc(S(=O)(=O)c2nc(NCc3ccc4c(c3)OCO4)sc2Cl)cc1	?	2%	0%	0%	32µM*
c1ccc(-c2nn3c(Cn4nnc5ccccc54)nnc3s2)cc1	14µM*	-79%	3%	-100%	3.2µM*
COc1ccc(N2CN(CCN3CCOCC3)Cn3c2nc(C)c(C)c3=O)cc1	9%	.	.	.	.
COc1ccc(-c2cnc3[nH]cc(CC(N)=O)c3c2)cc1OC	3%[176 µM]	.	.	.	.
CC1(C)CC(=O)C/C(=N/NC(=O)CCc2ccccc2)C1	67%	.	.	.	.
O=C(CSc1nnc(Cc2cccs2)n1C1CC1)c1c[nH]c(C(=O)N2CCCC2)c1	1%	.	.	.	.
CC1(C)CC(=O)C(C(C2=C(O)CC(C)(C)CC2=O)c2cccnc2)C(=O)C1 (configuration not stated)	0%	-10%	-1%	5%	50µM*
CC(C)c1ccc2oc(-c3cc(N)ccc3O)nc2c1	?	10%	-3%	-5%	?
COc1ccc(S(=O)(=O)NCC(=O)Nc2ccc3c(c2)OCCO3)cc1OC	11%	10%	-2%	1%	50µM*
CC(C)C(NC(=O)c1ccc2c(c1)NC(=O)CS2)c1cccs1 (configuration not stated)	13%	.	.	.	.
CN(Cc1ccncc1)C(=O)CCCNC(=O)C1CC1	-9%	.	.	.	.
CC1(C)[C@H]2CC[C@]1(C)[C@@H](OC(=O)C[N+]1(C)CCOCC1)C2	?	5%	-7%	6%	.
O=c1cc(CO)oc(C(Nc2ccccn2)c2ccccc2F)c1O (configuration not stated)	?	?	-4%	.	.
Cc1ccc(C)c(NC(=O)CCC2CCCC2)c1	-26%	.	.	.	.
Oc1ccc(C2=NNC(=NCc3ccc4c(c3)OCO4)SC2)c(O)c1	?	-6%	2%	-27%	?
Cc1occc1C(=O)N(C)CC1CCCN(CCc2ccc(Cl)cc2)C1 (configuration not stated)	45µM*	.	-1%	.	.
CC(C)(C)C(=O)CSc1nc2ncc(Br)cc2[nH]1	0%	13%	3%	8%	50µM*
CCN(CC)CCN1c2ccccc2Sc2ccc3ccccc3c21	?	10%	-3%	-19%	50µM*
COc1ccc(C2Cn3nnc(C(=O)NCc4cc(OC)ccc4OC)c3CO2)cc1 (configuration not stated)	27%	.	.	.	.
O=C(CSc1ncc(-c2ccc(F)cc2)o1)NC(=O)c1ccccc1	-40%	.	.	.	.
NC(=O)c1c(NC(=O)C2CC=CCC2C(=O)O)sc2c1CCCCC2 (configuration not stated)	19%	71µM*	6%	35µM*	8.9µM*
O=C(CCCN1C(=O)/C(=C\c2cccs2)SC1=S)Nc1ccc(C(=O)O)cc1	-22%	24%	5%	-1%	-40%
O=c1cc(C(F)(F)F)[nH]c(=S)[nH]1	0.79µM*	.	.	.	.
CCCCC1=CC2=CC(=O)C(C)(OC(=O)CC)C(=O)C2=CO1 (configuration not stated)	35µM*	-12%	-1%	10%	.
CC1=CC(C)(C)[N+](C)=CN1c1ccccc1	?	-11%	-3%	13%	6.3µM*
SMILES	12-LOX inh	VDR inh	GRP78 ERSR act	Sfp PPTase inh	G9a inh
COc1ccccc1CCC(=O)N1CCC2(CC1)NC(=O)N(c1ccc(F)cc1)N2	3.2µM*	.	.	.	.
CCCCCCCCCCCCCCCC[n+]1ccc(/C=N/O)cc1	?	5%	-15%	32µM*	9%[59 µM]
CCc1cccc(CC)c1NC(=O)/C(C#N)=C/c1ccccc1C(F)(F)F	-26%	50µM*	?	12%	?
COCCn1nnnc1C(c1ccc2ncccc2c1)N1CCc2ccccc21 (configuration not stated)	0%	2%	-4%	12%	50µM*
CCCCNC(=O)C1CCN(Cc2ccccn2)CC1	14%	-13%	-7%	56µM*	?
O=C(NCc1cccc(Cl)c1)c1cccc(C(F)(F)F)c1	9%	12%	-4%	3%	39%
COc1cc(/C=N/NC(=O)c2cccc(S(=O)(=O)N3CCOCC3)c2)cc(OC)c1O	24%	2%	-5%	-8%	40µM*
O=C1CC(c2ccccc2)Sc2ccccc2N1 (configuration not stated)	?	3%	6%	-8%	45µM*
O=S(=O)(Nc1ccc(-c2cn3ccsc3n2)cc1)c1cccs1	23%	.	.	.	.
CCN(CC)N=Nc1ccc(C(=O)O)cc1	?	41%	-1%	1%	2µM*
COC(=O)c1ccccc1NC(=S)NC(=O)COc1ccccc1	0%	-22%	1%	-10%	?
COc1cc2c(cc1OC)CN(CC(=O)Nc1ccc(C)cc1)CC2	?	-2%	-3%	23%	?
COc1ccc2[nH]c(=O)c(NC(N)=S)nc2c1	?	0%	-2%	35µM*	-8%[2.33 µM]
COc1cc2cc(C(=O)N[C@H](C(=O)Nc3nccs3)C(C)C)n(C)c2c(OC)c1OC	0%	.	.	.	.
Cc1c(C(=O)NCCSc2ccc(Cl)cc2)oc2c1C(=O)CCC2	-52%	.	.	.	.
COc1cccc(/C=C/C(=O)OCC(=O)Nc2ccc(S(=O)(=O)N3CCCC3)cc2)c1	-4%	-5%	0%	79µM*	-18%[59 µM]
Cc1cc(C)c2c(N=NN3CCCCC3)[nH]nc2n1	-17%	11%	-4%	-23%	45µM*
O=C(c1nc(-c2cccnc2)no1)N1CCN(c2ccc(F)cc2)CC1	4%	.	.	.	.
Cc1c(C(=O)Nc2ccc(S(=O)(=O)C(F)F)cc2)oc2ccccc12	-19%	.	.	.	.
CCOCCCn1c(=S)[nH]c2cc(C(=O)NCCc3ccc(OC)c(OC)c3)ccc2c1=O	8%	-2%	-6%	-9%	.
CCOc1ccccc1N1CCN(C/C=C/c2ccc(N(C)C)cc2)CC1	?	1%	-3%	-30%	10µM*
CC(C)c1nc(CNC(=O)CC2C(=O)NCCN2Cc2ccc(F)cc2Cl)cs1 (configuration not stated)	?	-16%	-6%	-2%	.
COC(=O)c1ccccc1NC(=O)N1CCN(Cc2nc(-c3ccc(C)cc3)oc2C)CC1	-2%	.	.	.	.
CCN(CC)c1ccc(-n2cc3c(=O)n(C)c(=O)n(C)c3c2)cc1	-18%	-15%	?	-12%	-39%[12.7 µM]
CCN(CC)CCN1C(=O)C(=O)/C(=C(/O)c2ccncc2)C1c1ccccc1F (configuration not stated)	-27%	6%	-4%	-15%	79µM*
COc1cc(OC)c(-c2nn3c(-c4ccco4)nnc3s2)cc1OC	-19%	-14%	-2%	3%	45µM*

Source: PubChem BioAssay (National Center for Advancing Translational Sciences (NCATS))
